# ChEMBL document CHEMBL3988442, “University of Dundee, Small-Polar-MMV Screening Library” (2021)
# The whole screen tested about 48,000 compounds, of which about 13,000 (27%) showed an effect of 50% or more. This is one part of the list.
# System: Wolbachia pipientis
# Assay: Anti-Wolbachia Cell-Based Screen
# Format: functional
# Design: scale not given: in the data most compounds retested in dose-response had high values
# Settings: 5 µM
row,Compound,Percent Effect [%]
1,COCC(=O)N1CCC2(CC1)NC(=O)c1ccccc12.Cl,-6.733
2,COc1cccc(COCC(=O)NC(C(N)=O)c2ccccc2)c1 (stereo not drawn),-6.273
3,CC1CN(C)CCN1C(=O)c1ccn(-c2ccccc2)n1 (stereo not drawn),92.82
4,Cn1cc(CN2CCC[C@]3(C[C@@H](Oc4ncccc4F)CO3)C2)cn1.O=C(O)C(F)(F)F.O=C(O)C(F)(F)F,104.4
5,O=C(N[C@@H]1CN(C2CCCC2)C[C@@H]2CCCO[C@@H]21)c1cnccn1.O=C(O)C(F)(F)F,-9.219
6,CC(C)Cc1cc(C(=O)N2CC(OCc3ccccc3F)C2)n(C)n1,4.315
7,COC(=O)c1cccc(C(=O)N2CCN(c3cccc(C)c3C)CC2)n1,-16.02
8,COCc1ncn(Cc2nc(-c3ccco3)oc2C)n1,-24.79
9,COCc1c(Cl)cccc1NC(=O)NCc1cccc(N(C)C)n1,23.29
10,Cc1cccc(N2CCC3(CCCN3Cc3c(C)nn(C)c3C)CC2)n1,12.41
11,CC(C)(C)C(=O)N1CCCC1c1ccc(C(=O)N2CCOCC2)s1 (stereo not drawn),-16.89
12,COC(=O)c1ccc(/C=C/c2ncc(C(=O)O)s2)cc1,5.854
13,CC(=O)c1ccc(NCc2cc3n(n2)CCCN(S(C)(=O)=O)C3)nc1,-0.5632
14,N#Cc1cccc(NS(=O)(=O)c2ccc(C(=O)O)cc2F)c1,100.6
15,COc1c(CNCc2ccc(Cn3ccnc3)cc2)c(C)nn1C,103
16,Cc1ccc(S(=O)(=O)N2CCC(Oc3ccccn3)CC2)c(C)c1,1.938
17,FC(F)(F)Oc1ccc(CN2CCCC(n3cncn3)C2)cc1 (stereo not drawn),13.2
18,CCN(c1ccc(C(=O)N2CCCCCC2)cc1)S(=O)(=O)CC,148.2
19,COc1cccc([C@@H]2CN(C(=O)c3ccc(C)cc3O)C[C@H]2C(=O)O)c1,2.23
20,CS(=O)(=O)N1C[C@@H]2CC[C@H](C1)N(Cc1cscn1)C2=O,-6.714
21,CC(C)c1nc(C(=O)N2CCCC(n3cncn3)C2)c[nH]1 (stereo not drawn),7.683
22,O=C(NCCn1ccnc1)c1csc2c1CCCC2,1.844
23,Cc1cc(-c2cnc(N3CCCC3)nc2-c2ccc(C)s2)on1,81.04
24,COc1ccccc1CNC(=O)N1CCCC(CO)C1 (stereo not drawn),3.322
25,Cc1nc(C)n(C2CCCN(C(=O)COc3ccccc3)C2)n1 (stereo not drawn),133.2

row,Compound,Percent Effect [%]
1,c1cnn(CC2CCCN2c2ncnc3sccc23)c1 (stereo not drawn),-19.57
2,COc1ccc(C(=O)NCCc2nnc3ccccn23)c(OC)c1,-1.311
3,Cc1nc2c(c(NCc3nc4ccccc4s3)n1)CCNCC2,4.643
4,COCCCN1CC2(CCCCN2C(C)=O)CC1=O (stereo not drawn),3.783
5,C[C@@H]1CN(C2CCN(Cc3cnc(-c4cccs4)nc3)CC2)C[C@H](C)O1,-8.003
6,Cc1ccc(O)c(CN2CCCCC2CCN2CCOCC2)c1 (stereo not drawn),102.9
7,Cc1cc(S(=O)(=O)NCc2cccc(C(=O)N3CCCC3)c2)c(C)s1,10.27
8,Cc1cc(SC(C)(C)C)ccc1NCC(=O)NC(N)=O,1.645
9,O=C(CCN1CCCCCC1c1ccco1)N1CCOCC1 (stereo not drawn),1.206
10,CC(=O)N(Cc1ncc(C)o1)C1CCN(CCNC2CCCCC2)C1 (stereo not drawn),-4.891
11,C[C@@H]1CN(C(=O)C2(Cn3cccn3)CC2)CC[C@@]1(O)C1CC1,95.17
12,CC(C)CO[C@@H]1CC[C@H]2[C@H]1OCCN2S(=O)(=O)C1CC1,103.9
13,Cc1ccc(NC(=O)NC(C)(C)c2noc(C)n2)cc1,-4.171
14,O=C(c1cc(COc2ccc3c(c2)OCO3)[nH]n1)N1CCCC1,-5.101
15,C/C=C(/C)C(=O)NS(=O)(=O)c1ccc(C(F)(F)F)cn1,4.736
16,O=C(c1c2c(NCC3CC3)ncnc2n2ccccc12)N1CCOCC1,2.912
17,COc1ccc2c(c1)CC(C1CCOCC1)N(C(=O)c1ccn(C)n1)C2 (stereo not drawn),107.8
18,COc1ncccc1NC(=O)N(C1CC1)C(C)C(C)C (stereo not drawn),116
19,CCS(=O)(=O)N(C)C1CCN(C(=O)c2ccc(C)c(C)c2)CC1,-2.68
20,CCS(=O)(=O)N1C[C@H]2CN(c3cnn(C)c3)C(=O)[C@H]2C1,-14.71
21,COc1ccccc1[C@@H]1CN(Cc2cc(C(C)(C)C)[nH]n2)C[C@H]1C(=O)O,-3.476
22,Cc1nc(N2CCOCC2)nc(C)c1NC(=O)c1ccco1,3.58
23,Cc1c(Cl)cccc1NC(=O)CN(Cc1cccnc1)C(C)C,-4.468
24,Cc1cc(C)nc(CCNC(=O)C(c2ccc(F)cc2)N(C)C)n1 (stereo not drawn),7.326
25,CCN(Cc1ccoc1)C(=O)Nc1ccccc1CN(C)C(C)=O,-2.695

row,Compound,Percent Effect [%]
1,NCCc1nc(N(Cc2cncs2)C2CC2)c2ccccc2n1,-5.048
2,O=C(c1ccc(C(F)(F)F)nc1)N1CCCC(n2cncn2)C1 (stereo not drawn),-5.926
3,COCCOc1ccc(NC(=O)N2CCCC2c2cc(C)no2)cn1 (stereo not drawn),-1.531
4,CC1(C)CC(N(Cc2ccccc2)Cc2c[nH]cn2)CC(C)(C)N1.O=C(O)CC(O)(CC(=O)O)C(=O)O,113.6
5,Cn1ccc(C(=O)N2CCN(c3ccccn3)CC2)cc1=O,94.46
6,COc1ccc(CN2CCC[C@@H]3CN(C(=O)c4ccco4)C[C@@H]32)cc1.O=C(O)C(F)(F)F,6.144
7,Cc1nc(CSCCC(=O)NCc2ccncc2)cs1,95.93
8,CC(C)OC[C@H]1CCC[C@]12CN(S(=O)(=O)C1CC1)CCO2,-22.82
9,CCN1CCN(C[C@@H]2CN(c3ncc(Cl)cc3F)C[C@@H]2CO)CC1,3.895
10,O=C(O)C(F)(F)F.O=C(O)C(F)(F)F.c1cnn(CCCO[C@@H]2CN(C3CCOCC3)[C@@H]3CCCO[C@@H]32)c1,99.23
11,Cc1ccc(N2CCCC(NCc3cccc4c3OCCO4)C2)nn1 (stereo not drawn),17.19
12,Cc1noc(NCc2cn(C)nc2-c2cccnc2)n1,76.51
13,Cc1nccn1-c1ccc(CNS(=O)(=O)N2CCCCC2C)cn1 (stereo not drawn),6.496
14,CCN(C(=O)c1ccc2nncn2c1)C(C)Cc1ccc(OC)cc1 (stereo not drawn),0.4912
15,Cn1cc(C2CCCN2C(=O)COC2CCCCC2)cn1 (stereo not drawn),-3.38
16,CN(C)C(=O)[C@]12CCCN(CC3CC3)C[C@H]1CN(c1ccccn1)C2.O=C(O)C(F)(F)F.O=C(O)C(F)(F)F,89.5
17,c1cc(CCn2ccc(NC3CCSCC3)n2)ccn1,6.041
18,O=C1CC(c2ccc3ccccc3n2)c2c(n[nH]c2C2CCC2)N1 (stereo not drawn),48.61
19,CNc1nc(C(=O)N2CCCN(c3ccnc(C)c3)CC2)cs1,103.6
20,Cc1cccnc1CN1CCN(C(=O)c2ccn(C(C)(C)C)c2)CC1,140.1
21,Cc1noc([C@@H]2CC[C@@H]3[C@@H](CCN3S(=O)(=O)C3CC3)O2)n1,-8.52
22,CNCC(=O)N1CCCC1c1cncc(Oc2ccc(F)cc2)n1.Cl (stereo not drawn),105.9
23,COc1ccccc1CN1CC(OC)CN(C(=O)CC(C)C)CC1=O (stereo not drawn),106.9
24,c1nc(N2CCCC(Cn3cncn3)C2)c2sccc2n1 (stereo not drawn),164.6
25,Cc1nc(NC(=O)NCc2cccnc2NCCN(C)C)sc1C,-3.378

row,Compound,Percent Effect [%]
1,Cc1ccc(-c2nnc(NC(=O)c3ccn(C)c(=O)c3)[nH]2)s1,1.444
2,CN(Cc1ccc(F)cc1)S(=O)(=O)N1CCOCC1,-4.525
3,Cc1c[nH]c(C(=O)N2CCn3nc(C(=O)NC4CC4)cc3C2)n1,-2.025
4,CC(C)Nc1cccc(CNC(=O)N2CCC[C@@H]2CO)c1,-12.14
5,CCC(=O)N1CCC2(CC1)CC(CC(N)=O)c1ccc(F)cc12 (stereo not drawn),3.39
6,Cc1ncc2c(n1)CN(Cc1nc3ccccc3o1)CC2,10.13
7,CCn1c(CN(C)C(=O)c2ccc(N(C)C)nc2)nc2ccccc21,-11.95
8,N#Cc1cccc(CS(=O)(=O)NC(Cc2ccccc2)C(N)=O)c1 (stereo not drawn),-5.324
9,CO[C@H]1CN(C(C)C)C[C@@H]1NC(=O)c1cc(COc2ccccc2)[nH]n1,-19.38
10,Cc1nc(CN(C)C(=O)Nc2cccc(COC(C)C)c2C)no1,-7.168
11,N#Cc1cccc(CN2C[C@@H](F)[C@@H](OCc3nc4ccccc4[nH]3)C2)c1,3.783
12,CCC(NC(=O)C1CCN(S(=O)(=O)N(C)C)CC1)c1ccc(C)c(C)c1 (stereo not drawn),-8.706
13,CCOCc1ncn2c1CN(S(=O)(=O)c1cccc(C)c1)CC2,-2.947
14,COc1cc(CN2CCCC(Nc3cccc(F)c3)C2)cc(Cl)c1O (stereo not drawn),5.248
15,O=C(O)C(F)(F)F.c1cc(CN2C[C@H](OCC3CCOCC3)[C@H]3COC[C@H]32)cs1,93.96
16,CCCC(=O)Nc1sc(C(=O)OCC)c(C)c1C#N,10.62
17,O=C(Nc1nccs1)C1CCN(Cc2cccc3c2OCCO3)CC1,83.61
18,CC(C)c1n[nH]c(C2CN(C(=O)CCCn3cccn3)CCO2)n1 (stereo not drawn),-13
19,COc1ccccc1C1(CNc2snc(Cl)c2C#N)CCOCC1,-1.634
20,COc1cccc(CCC(=O)N2CCCC(n3cc(C)cn3)C2)c1 (stereo not drawn),-1.259
21,Cc1cc(C)n(CC2CCCN2C(=O)CCCc2ccccn2)n1 (stereo not drawn),-3.027
22,COc1ccc(CN2CCc3c(CNC(=O)CC#N)nn(C)c3C2)cc1.O=C(O)C(F)(F)F.O=C(O)C(F)(F)F,8.44
23,CC(=O)N1CCC(Oc2ccc(Cl)cc2C(=O)N2CCCO2)CC1,5.175
